# The campaign covered roughly 48,000 compounds. About 13,000 (27%) showed an effect of 50% or more. Some of the results follow.
# Test system: Wolbachia pipientis
# Assay: Anti-Wolbachia Cell-Based Screen
# Format: functional
# Design: scale not given: in the data most compounds retested in dose-response had high values
# Settings: 5 µM
row,SMILES,Percent Effect [%]
1,CC(C)(C)c1n[nH]cc1CNCC1CCN(C2CC2)C1.Cl (stereo not given),3.787
2,CCOc1ccnc(NCCc2nc(C)cc(=O)[nH]2)n1,25.33
3,O=C(COC[C@H]1CC[C@H]2[C@H](CCN2c2ncccn2)O1)N1CCCC1.O=C(O)C(F)(F)F,-10.98
4,Cc1ccc(CN2C[C@@H]3CCCO[C@@H]3[C@H](NS(C)(=O)=O)C2)o1.O=C(O)C(F)(F)F,-4.883
5,CCc1noc(C)c1C(=O)N1CCCC1Cn1cc(C)cn1 (stereo not given),5.124
6,O=C(COc1cccnc1)N1CCCC(n2cccn2)C1 (stereo not given),-8.892
7,CCOc1ccc(-c2nc(C(=O)NCC3CCOC3)cs2)cc1 (stereo not given),120.1
8,Cc1nccn1CCC1CCCCN1Cc1ccc(N(C)C)nc1 (stereo not given),13.8
9,Cc1cc(F)ccc1S(=O)(=O)NCC(O)c1cccn1C (stereo not given),-4.916
10,Cc1cccc(C(C(=O)NC(C)(C)CN2CCCC2)N(C)C)c1 (stereo not given),106.7
11,CCCc1nc(C(=O)N2CCN(C(=O)OC)CC2)cs1,-2.631
12,c1ccc(CCc2noc(CN3CCC(N4CCSCC4)CC3)n2)cc1,-3.456
13,Cc1ccn(C)c(=O)c1NC(=O)N(C)Cc1cccc(OC(C)C)c1,2.513
14,O=C(c1ncoc1C1CCCO1)N1CCC2(CCCCC2)CC1 (stereo not given),-6.426
15,CC(=O)Nc1nc(C(=O)N2CCCC2Cn2cccn2)cs1 (stereo not given),136.5
16,OC(CNc1cncc(OCc2ccccc2)n1)c1ccco1 (stereo not given),3.469
17,CC(NC(=O)N1CCN(c2ccc(Cl)cc2)CC1)C(=O)N1CCSCC1 (stereo not given),-1.833
18,Cc1nn(C)c(N2CCOCC2)c1CNCc1ccc2c(c1)OCO2,96.35
19,CC(C)c1ccc(-n2ncc(C(=O)NCC3COC(C)(C)O3)c2N)cc1 (stereo not given),161.1
20,CC(C)N1CCO[C@@H]2CN(C(=O)Cc3cccs3)CC[C@@H]2C1.O=C(O)C(F)(F)F,111.3
21,CCn1c(C)nnc1CN(C)C1CCN(CCCOC)C1 (stereo not given),0.6511
22,O=C(C1CCOC1)N1C[C@H]2CN(c3ccccc3)C(=O)[C@H]2C1 (stereo not given in full),2.352

row,SMILES,Percent Effect [%]
1,N#CCSCCCN1CCCC(C(=O)N2CCCCCC2)C1 (stereo not given),8.122
2,CN(C)CCOc1cccc(CN2CCCC3(C2)CN(C)C(=O)O3)c1 (stereo not given),103.2
3,CCN1CCN(C2(C(=O)NC3CCCC3)Cc3ccccc3C2)CC1,34.09
4,Cc1nc2c(C#N)cnn2c(C)c1CCC(=O)N(C)C1CC1,-17.24
5,CC(C)(C)OC(=O)NCC1CCCCN1Cc1cccc(C(N)=O)c1 (stereo not given),-2.516
6,COc1cc(N2CCC(c3nccn3Cc3cccnc3)CC2)ncn1,2.829
7,Nc1nccnc1C1CN(C(=O)COc2cccnc2)CCO1 (stereo not given),107.6
8,CCOc1ccc(NC(=O)c2oc(CC)cc2C)cc1CO,-16.02
9,CCc1ccc(S(=O)(=O)Nc2cc(OC)c(OC)cc2C(=O)O)s1,-0.559
10,Cn1ccnc1CCNS(=O)(=O)Cc1cccc(C#N)c1,3.021
11,CC(c1ncc(-c2ccccc2)o1)N1CCN(C(=O)C(C)(C)C)CC1 (stereo not given),102.5
12,Cc1ncc(S(=O)(=O)Nc2ccnn2C(C)C)[nH]1,-21.74
13,CCc1nc(CN2CCOC(CNc3cccnn3)C2)cs1 (stereo not given),75.15
14,OC1CCN(c2ccccc2NCc2nc(-c3ccoc3)no2)CC1,5.706
15,CCc1cc(NCCNC(=O)c2cccnc2)n2nc(C)c(C)c2n1,18.31
16,CN1CCC(CNC(=O)NCc2ccc(N(C)C)cc2)CC1,-5.904
17,CNCCNc1nccc(-c2cn(C)nc2C)n1,0.09563
18,Cc1cc(S(C)(=O)=O)c(C)c(S(=O)(=O)NCC2CCCO2)c1 (stereo not given),-7.327
19,CCOCc1ccc(NC(=O)C(C)C)cc1,2.83
20,NC(=O)NC(=O)CCn1ccc(-c2ccccc2)n1,-9.301
21,Cc1ccccc1NC1CCN(C(=O)CCc2ccco2)CC1,99.83
22,CCCNC(=O)NC(=O)CNC(C)(C)c1ccc2c(c1)OCO2,110.6

row,SMILES,Percent Effect [%]
1,COc1ccc(-c2nc(C(=O)NCC3CCOC3)cs2)cc1OC (stereo not given),119.6
2,Cc1ccc(S(=O)(=O)N2CCN(CCCn3ccnc3)CC2)cc1,-7.959
3,COc1ccc(C(=O)NCCCOC(C)c2ccccc2)c(OC)c1 (stereo not given),92.39
4,CCN(Cc1ccoc1)C(=O)c1cc2c(c(S(N)(=O)=O)c1)CCC2,-33.33
5,CC(=O)N(C)C1CCCc2nc(C)sc21 (stereo not given),-2.267
6,O=C(Cc1cccc(F)c1)N1CCc2ncnc(N3CCCC3)c2CC1,-1.475
7,O=C(NC1CC1)[C@@H]1CCO[C@@H]2CCN(C3CCOCC3)C[C@@H]21.O=C(O)C(F)(F)F,-4.22
8,Cc1cccc(N2CC3(CCN(S(=O)(=O)c4ccccc4)C3)CC2=O)c1 (stereo not given),-6.441
9,CC1CN(C(=O)c2ccnc(-n3cncn3)c2)c2ccccc2S1 (stereo not given),-6.511
10,Cn1cnnc1C1CCCN(C(=O)c2cc(Cl)cc(Cl)c2)C1 (stereo not given),113.5
11,c1ccc(C2=NOC3(CCN(Cc4c[nH]c5ccccc45)CC3)C2)cc1,122.3
12,O=S(=O)(N1CCCC1)N1CCc2sccc2C1,-2.678
13,COc1cc(N2C[C@H]3OCC[C@H]3[C@H](C(=O)NC3CC3)C2)ncn1,-4.655
14,CCOc1ccc(C(F)(F)F)cc1NCc1nc(C)c(C)o1,-3.649
15,CN(C)c1nc(O)cc(C2CCN(C(=O)Cc3ccccn3)C2)n1 (stereo not given),148.4
16,COc1nc(C)c(C(=O)N2CCc3[nH]nc(Cc4ccccc4)c3C2)s1,2.938
17,Cc1ccccc1C(=O)NC[C@@H]1CCN(C(=O)c2cccn2C)C[C@H]1O,2.167
18,Cc1ccn(CCC(=O)NCc2ccc(C)o2)n1,96.24
19,COCC(NC(=O)NCc1ccc(C)c(F)c1)c1ccco1 (stereo not given),5.842
20,c1cn(Cc2nnc(C3CCN(C4CCCCC4)CC3)n2C2CC2)cn1,13.15
21,CN(C)C[C@H]1C[C@@H]2CN(C(=O)c3ccco3)C[C@@H]2O1,-6.391

# Source: ChEMBL document CHEMBL3988442, “University of Dundee, Small-Polar-MMV Screening Library” (2021)
